According to PubChem BioAssay AID651744 (Broad Institute, 2012):
The whole screen tested about 5,600 compounds, of which about 3,100 (55%) were called active. Roughly 3% stayed inconclusive and do not appear here. The set was probably picked from earlier hits. The list is a sample of the results. Unmarked numbers belong to inactive results.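 The calls were made as follows: active = mean loss of cell viability signal at or above a set limit, and enough replicates individually reaching it; inconclusive = meets only the mean limit or only the replicate share; inactive = meets neither condition.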

Experiment: viability loss of mouse 3T3 cells – cell-based, cherry-pick, single point, set 2, cytotoxicity control, confirmation (AID 651744);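 also: 0% = median of neutral control wells and 100% = median of positive control wells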
Details: NIH/3T3 viability, CellTiter-Glo ATP luminescence, 90 h; at 24.9 µM; stronger effect = higher value
With `C[C@@H]1CN([C@H](C)CO)C(=O)c2cc(NC(=O)Nc3ccc(F)cc3)ccc2O[C@@H](C)CCCCO[C@@H]1CN(C)CC1CCCCC1` the inhibition was 102% (active). For `C[C@@H]1CN([C@H](C)CO)S(=O)(=O)c2ccc(C#CC3CCCC3)cc2O[C@@H]1CN(C)C(=O)Cc1ccncc1`, the inhibition was 85.1% (active). For `CCC(=O)N(C)C[C@@H]1Oc2cc(C#CCN(C)C)ccc2S(=O)(=O)N([C@H](C)CO)C[C@H]1C`, the inhibition was 5.45%. With `CNC[C@@H]1Oc2cc(C#CCC3CCCC3)ccc2S(=O)(=O)N([C@H](C)CO)C[C@H]1C` the inhibition was 105% (active). For `C[C@@H]1CN([C@H](C)CO)S(=O)(=O)c2ccc(C#Cc3ccncc3)cc2O[C@@H]1CN(C)S(=O)(=O)c1ccc(F)cc1`, the inhibition was 27.4% (active). In the case of `C[C@H](CO)N1C[C@H](C)[C@H](CN(C)Cc2ccc(C(F)(F)F)cc2)Oc2ccc(NS(=O)(=O)c3ccc(Cl)cc3)cc2C1=O`, the inhibition is reported as 101% (active). Work on `O=C(Nc1ccccc1F)N1CCCCN2[C@H](CO)[C@@H](c3ccc(-c4cccnc4)cc3)[C@H]2C1` yielded an inhibition of 14.6%. For `OC[C@H]1[C@H](c2ccc(-c3cccc(F)c3)cc2)[C@@H]2CN(Cc3cncnc3)CCCCN12`, the inhibition was 31.7% (active). `Cc1ccc(S(=O)(=O)N(C)C[C@H]2OCCCC[C@H](C)Oc3ccc(NC(=O)Cc4ccccc4)cc3C(=O)N([C@@H](C)CO)C[C@@H]2C)cc1` showed an inhibition of -4.04%. Work on `Cc1ccc(S(=O)(=O)N2C[C@@H](O)COC[C@@H]3O[C@H](CC(=O)NCc4ccc(Cl)c(Cl)c4)CC[C@H]32)cc1` yielded an inhibition of 8.83%. With `C[C@@H]1CN([C@@H](C)CO)C(=O)c2cc(NC(=O)Nc3cccc4ccccc34)ccc2O[C@H]1CN(C)Cc1ccc(Cl)c(Cl)c1` the inhibition was 18.8%. `N#Cc1ccc(-c2ccc3c(c2)[C@@H]2[C@@H](CCN2C(=O)Cc2ccncc2)[C@@H](CO)N3)cc1` gave an inhibition of 14.4%. Work on `O=C(Nc1ccc2c(c1)[C@@H]1C[C@H](CC(=O)N3CCOCC3)O[C@@H](CO)[C@@H]1O2)c1ccc2c(c1)OCO2` yielded an inhibition of 4.7%. Molecule `C[C@H](CO)N1C[C@H](C)[C@@H](CN(C)C(=O)Nc2ccnc(N3CCOCC3)c2)OCc2ccccc2-c2ccccc2C1=O` has an inhibition of 17.3%. For `C[C@H]1CN([C@@H](C)CO)C(=O)c2cc(C#CC3CCCCC3)cnc2O[C@H]1CN(C)S(=O)(=O)c1ccccc1`, the inhibition was 62.7% (active). In the case of `C[C@H]1CCCCO[C@H](CN(C)Cc2ccc(C(F)(F)F)cc2)[C@@H](C)CN([C@@H](C)CO)C(=O)c2cc(NC(=O)C3CCCCC3)ccc2O1`, the inhibition is reported as 25.9% (active). In the case of `C[C@H](CO)N1C[C@H](C)[C@H](CN(C)S(=O)(=O)c2ccccc2)Oc2ncc(-c3cccc(C(F)(F)F)c3)cc2C1=O`, the inhibition is reported as 41.1% (active). With `C[C@H]1CCCCO[C@@H](CN(C)C(=O)NC2CCCCC2)[C@@H](C)CN([C@@H](C)CO)C(=O)c2cc(NS(=O)(=O)c3ccc(Cl)cc3)ccc2O1` the inhibition was 15.4%. Molecule `O=C(c1cccc(F)c1)N1CCCCN2[C@H](CO)[C@H](c3ccc(-c4ccncc4)cc3)[C@H]2C1` has an inhibition of -0.739%. `COc1ccc(S(=O)(=O)N(C)C[C@H]2OCCCC[C@H](C)Oc3ccc(NS(=O)(=O)c4ccc(F)cc4)cc3C(=O)N([C@@H](C)CO)C[C@@H]2C)cc1` gave an inhibition of -33.1%. For `C[C@@H](O)C#Cc1ccc([C@@H]2[C@H](CO)N3CCCCN(S(=O)(=O)c4ccccc4)C[C@@H]23)cc1`, the inhibition was 3.32%. With `COc1ccc(C#Cc2cnc3c(c2)C(=O)N([C@@H](C)CO)C[C@H](C)[C@@H](CN(C)C(C)=O)O3)cc1` the inhibition was 45.4% (active). In the case of `C[C@@H]1CN([C@H](C)CO)S(=O)(=O)c2ccc(-c3cccc(F)c3)cc2O[C@H]1CN(C)S(=O)(=O)c1ccc(F)cc1`, the inhibition is reported as 60.5% (active). In the case of `CN(C)C(=O)c1ccc(-c2ccc([C@H]3[C@@H](CO)N4CCCCN(CC5CC5)C[C@H]34)cc2)cc1`, the inhibition is reported as -3.83%. `CCCC#Cc1ccc2c(c1)O[C@@H](CN(C)C(=O)c1ccccc1F)[C@H](C)CN([C@H](C)CO)S2(=O)=O` showed an inhibition of 24.6%. With `Cc1ccc(S(=O)(=O)Nc2ccc3c(c2)C(=O)N([C@@H](C)CO)C[C@@H](C)[C@H](CN(C)C(=O)Nc2cccc4ccccc24)OCCCC[C@H](C)O3)cc1` the inhibition was 14.8%. With `C[C@@H]1CN([C@H](C)CO)C(=O)c2cccc(NC(=O)NC3CCCCC3)c2O[C@H]1CN(C)Cc1ccc(C(F)(F)F)cc1` the inhibition was 106% (active). For `CC(C)CC#Cc1ccc2c(c1)O[C@H](CN(C)Cc1ccccc1F)[C@@H](C)CN([C@@H](C)CO)S2(=O)=O`, the inhibition was 105% (active). With `C[C@@H]1CN([C@@H](C)CO)C(=O)c2cc(NC(=O)C3CCCCC3)ccc2O[C@@H](C)CCCCO[C@H]1CN(C)Cc1ccncc1` the inhibition was -15.9%. For `COCC(=O)N(C)C[C@@H]1Oc2ncc(C#Cc3ccccc3OC)cc2C(=O)N([C@@H](C)CO)C[C@H]1C`, the inhibition was 34.8% (active). With `C[C@@H]1CN([C@H](C)CO)C(=O)c2cc(C#Cc3ccccn3)cnc2O[C@H]1CN(C)Cc1ccccc1` the inhibition was -11.5%. Work on `CN(C)C(=O)c1ccc(-c2ccc([C@@H]3[C@H](CO)N4CCCCN(S(C)(=O)=O)C[C@@H]34)cc2)cc1` yielded an inhibition of 6.63%. With `CN(C)C(=O)c1ccc(-c2ccc3c(c2)[C@H]2[C@H](CCN2C(=O)c2ccc4c(c2)OCO4)[C@H](CO)N3)cc1` the inhibition was -8.51%. With `C[C@@H]1CN([C@@H](C)CO)C(=O)c2cc(C#Cc3ccccc3)cnc2O[C@H]1CN(C)C(=O)c1ccccn1` the inhibition was 34.3% (active). For `COc1ccccc1-c1ccc2c(c1)O[C@@H](CN(C)C)[C@H](C)CN([C@H](C)CO)S2(=O)=O`, the inhibition was 19.5%. `CC(=O)NC[C@@H]1[C@@H](c2ccc(-c3ccccc3F)cc2)[C@@H](CO)N1C(=O)C1CC1` gave an inhibition of -15.5%. In the case of `CC(C)(C)[S@@](=O)N1Cc2cc(C(=O)NCc3ccc4c(c3)OCO4)nc(-c3cccc(-c4ccccc4)c3)c2[C@H]1CCO`, the inhibition is reported as 49% (active).
